What all share (assay): NCI-60 one-dose screen, 48 h (100 = growth as untreated, 0 = no growth, -100 = all killed)
Holding throughout (conditions): 10 µM unless noted

Test [1] deals with NCI-H23 lung.
Test [2] concerns NCI-H226 lung.
Test [3] has as its system NCI-H322M lung.
Test [4] concerns HOP-62 NSCLC.
For test [5], the system named is NCI-H460 lung.
Test [6] relates to HOP-92 NSCLC.
Test [7] deals with NCI-H522 lung.
For test [8], the system named is A549/ATCC NSCLC.
Test [9] has as its system 786-0 renal.
The subject of test [10] is COLO 205 colon.

About 83,000 compounds went through this panel and 20% of them were active in at least one assay; those are over-represented in the sample as a whole.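 Assay: single dose, 48 h. Readout: percent growth (0 = no net growth; negative = cell death). Active: <10.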 Unmarked numbers belong to inactive results. Active and inactive are the calls of the source.

As for `CCOC(=O)c1nn(C2CCCCO2)c2ccc(NS(=O)(=O)c3ccc(C)cc3)cc12` (stereo not given), the growth was 100% in test [1]; 102% in [2]; 104% in test [3]; 101% in test [4]; 99.4% in [5]; 96.4% in [6]. In addition, the growth was 98% in test [7], 95.1% in test [8], 94.4% in [9] and 121% in [10].

On to `CSc1nc2sc3cc(Cl)c(Cl)cc3n2c(=N)c1C#N`, for which the growth in [1] is 84.8%; in [2], 95%; in test [3] it was 104%; in [4] it was 94.7%; in [5], 98.7%; in [6], 98.9%. Further, the growth in [7] is 89.4%; in test [8], 106%; in test [9] it was 102%; in test [10], 122%.

Consider `O=[N+]([O-])c1cccc(N=NNc2cccc([N+](=O)[O-])c2)c1`, for which the growth was 95.2% in test [1]; 108% in test [2]; 101% in [3]; 110% in test [4]; 100% in test [5]; 64.4% in test [6]. Besides, the growth was 78% in test [7], 86.7% in test [8], 90.4% in test [9] and 113% in test [10].

For the molecule `O=C(CSc1nccc(Nc2ccc(S(=O)(=O)Nc3ccccn3)cc2)n1)c1ccc(Cl)cc1`, the growth in test [1] was 80.3%; in test [2], 89%; in test [3], 104%; in test [4], 83.5%; in [5], 104%; in test [6], 92.8%. The growth was 75.4% in test [7], 105% in test [8], 102% in [9] and 110% in test [10].

For `COc1ccc2c(c1)c(-c1noc(-c3cn(C)c4ncc(F)cc34)n1)cn2C`, the growth is 75.4% in [1]; 108% in test [2]; 57% in test [3]; 55.7% in test [4]; 18.5% in test [5]; 69.9% in test [6]. The growth in [7] was 79%; in test [8] it was 21.5%; in [9], 50.8%; in test [10], 88.3%.

On to `C[N+](C)(C)c1ncnc2[n-]cnc12`, for which the growth was 57.8% in test [1]; 90.4% in test [2]; 105% in [3]; 105% in [4]; 100% in test [5]; 83.2% in test [6]. Besides, the growth is 68.9% in test [7], 100% in test [8], 72.7% in test [9] and 103% in test [10].

In the case of `Nc1ccc2c(c1)Cc1cc(NC(=O)C(F)(F)F)ccc1-2`, the growth in test [1] was 95.9%; in test [2] it was 93.6%; in test [3] it was 95.5%; in test [4], 105%; in test [5], 97.8%; in test [6] it was 101%. Further, the growth in test [7] is 90.3%; in [8], 93.6%; in test [9], 108%; in [10], 109%.

Regarding `CCOC(=O)CC(c1ccccc1)C(C#N)c1ccccc1` (stereo not given), the growth in [1] is 102%; in test [2], 95.4%; in test [3], 108%; in test [4], 96.2%; in [5], 105%; in [6] it was 90.9%. The growth in test [7] is 95.9%; in test [8] it was 99.3%; in test [9], 98.7%; in test [10] it was 100%.

As to `CSc1nc(N)c(N=Nc2ccc(S(=O)(=O)Nc3nnc(C)s3)cc2)c(=O)[nH]1`, the growth in test [1] was 107%; in test [2], 100%; in [3], 109%; in test [4] it was 104%; in test [5] it was 106%; in test [6] it was 108%. In addition, the growth in test [7] was 103%; in [8] it was 115%; in test [9], 114%; in test [10], 96.3%.

Consider `C[C@]12CCc3c(ccc4cc(O)ccc34)[C@@H]1CC[C@H]2O`, for which the growth in test [1] is 95.7%; in test [2] it was 91.9%; in test [3], 105%; in test [4], 103%; in test [5], 102%; in test [6], 84.1%. The growth in test [7] was 88.3%; in [8], 108%; in [9], 104%; in [10], 108%.

In the case of `COc1ccc(-c2cc(-c3ccccc3)nc(NCCNc3ccnc4cc(Cl)ccc34)n2)cc1`, the growth was -77.2% (active) in test [1]; -37.9% (active) in test [2]; -81% (active) in test [3]; -83.8% (active) in test [4]; -60% (active) in test [5]; -77.4% (active) in test [6]. The growth was -61.9% (active) in test [7], -75.5% (active) in [8], -81.7% (active) in test [9] and -80.8% (active) in test [10].

For `c1coc2occoc=2o1`, the growth is 104% in test [1]; 97.2% in [2]; 110% in test [3]; 94.7% in test [4]; 113% in test [5]; 85.8% in test [6]. The growth is 91.7% in test [7], 97% in [8], 102% in test [9] and 122% in test [10].

In the case of `O=C(NCCCNC(=O)OCc1ccc2c(Br)cc(Br)c(O)c2n1)OCc1ccc2c(Br)cc(Br)c(O)c2n1`, the growth in test [1] was -46.3% (active); in test [2], 2.3% (active); in test [3], 32.7%; in test [4], -19.1% (active); in test [5], 4.8% (active); in [6], -80.3% (active). The growth is -60.9% (active) in test [7], 6.61% (active) in test [8], -58.9% (active) in [9] and -76.8% (active) in test [10].

These data come from PubChem BioAssay (NCI).
